Data published in PubChem BioAssay AID434970 (Sanford-Burnham Center for Chemical Genomics, 2010).
The whole screen tested about 11,000 compounds, of which about 310 (2.8%) were called active. Cut-off read from the data, not from the text of the source: active = activity change below about -85%; inactive = the rest. The list comes from a sample in which actives are over-represented; it also holds similar structures and randomly drawn compounds.

The compounds below were run on intestinal alkaline phosphatase [Mus musculus] (assay: activators of mouse IAP, confirmation, biochemical, luminescence, single concentration (AID 434970)). Conditions: purified mouse IAP, CDP-Star luminescence, 30 min, at 10 µM; activation factor: measured here: IAP activation factor, stronger effect = higher value; activity change, negative = activation: stronger effect = lower value.

Row | SMILES | activation factor | activity change, negative = activation
1 | Cc1c(Cl)cccc1NC(=S)NCCC(C)C | 1.19 | -19.2% (inactive)
2 | O=C(c1cccs1)n1nc(-c2ccccc2)nc1NCc1ccco1 | 0.857 | 14.4% (inactive)
3 | Cc1ccccc1-c1cc(C(=O)NCc2cccc(Br)c2)n(CC2CC(c3cccnc3)=NO2)n1 (centres undefined) | 1.56 | -55.5% (inactive)
4 | C=CCNC(=O)/C(=C/c1ccco1)NC(=O)c1ccc(Br)o1 | 0.906 | 9.4% (inactive)
5 | Cc1noc(-c2ccccc2)c1NC(=O)Nc1ccc(Cl)cc1 | 1.7 | -70.2% (inactive)
6 | COC(=O)c1cn(CC(=O)NC2CCCCC2)c2ccccc12 | 1.04 | -3.9% (inactive)
7 | O=C(Nc1nc(-c2cccs2)cs1)c1ccc(Cl)cc1 | 0.793 | 20.7% (inactive)
8 | C#CCOCCOCCOCCNc1nc(N2CCN(C(=O)CCCCCCCCCCNC(=O)[C@H]([C@@H](C)CC)n3cc(CCCCN=C(N)N)nn3)CC2)nc(N2CCN(C(=O)CCCCCCCCCCNC(=O)[C@H](CCCCN)n3cc(C[C@@H](C)CC)nn3)CC2)n1 | 8.58 | -758% (active)
9 | Cn1c(=O)c2c(nc(NC3CCCCC3)n2CC(=O)C23CC4CC(CC(C4)C2)C3)n(C)c1=O | 5.65 | -465% (active)
10 | Cc1cccc(C2=NN(c3ccccc3)[C@H](CO)[C@H]2c2ccc(Cl)cc2)c1 | 1.89 | -89.3% (inactive)
11 | CC(=O)NCC(=O)N(c1c(C)n(C)n(-c2ccccc2)c1=O)C1(C(=O)NC2CCCC2)CCCCC1 | 0.98 | 2.05% (inactive)
12 | FC(F)(F)c1cccc(NC(=S)NCc2ccc(Cl)cc2)c1 | 1.18 | -18.2% (inactive)
13 | CC(C)OC(=O)c1cccc(NC(=O)c2ccccc2)c1 | 0.988 | 1.25% (inactive)
14 | O=C1c2cccc3c(N4CCCCC4)ccc(c23)C(=O)N1CCO | 1.18 | -17.9% (inactive)
15 | CCOc1ccccc1NC(=O)N1C2CCCC1CC(NC(=O)C1CC1)C2 (centres undefined) | 1.05 | -5.1% (inactive)
16 | Cc1ccc(SCC(=O)Nc2ccc(N3CCN(C)CC3)c(F)c2)c(C)c1 | 1.13 | -13% (inactive)
17 | COc1cccc(NC(=S)NCCC(c2ccccc2)c2ccccc2)c1 | 3.53 | -253% (active)
18 | O=C(NCc1ccc(Cl)cc1Cl)C1CCN(S(=O)(=O)c2ccc3c(c2)OCCCO3)CC1 | 1.48 | -48.2% (inactive)
19 | Cc1oc(-c2ccccc2F)nc1CN1CCC(C(=O)NC2CCCc3ccccc32)CC1 (centres undefined) | 1.12 | -12.4% (inactive)
20 | C#CCOCCOCCOCCNc1nc(N2CCN(C(=O)CCCCCCCCCCNC(=O)Cn3cc(C[C@@H](C)O)nn3)CC2)nc(N2CCN(C(=O)CCCCCCCCCCNC(=O)[C@@H]([C@H](C)CC)n3cc(CCCCCN)nn3)CC2)n1 | 5.59 | -459% (active)
21 | COc1ccc(NC(=O)C2CCN(c3nnnn3-c3ccccc3)CC2)cc1 | 0.976 | 2.45% (inactive)

Row | SMILES | activation factor | activity change, negative = activation
22 | CC(C)N(C(=O)[C@H]1C[C@H](CC(=O)NCCC2=CCCCC2)C(=O)N2CCc3c([nH]c4ccc(Cl)cc34)[C@]12C)C(C)C | 1.23 | -23.5% (inactive)
23 | O=C(CCn1cnc2ccccc2c1=O)Nc1cccc(Cl)c1 | 1.01 | -1.4% (inactive)
24 | Oc1c(C=C2N=c3ccccc3=N2)sc(=S)n1-c1ccc(F)cc1 | 0.615 | 38.5% (inactive)
25 | Cc1cc(NC(=O)Nc2ccc(Cl)c(Cl)c2)n(-c2ccccc2)n1 | 2.79 | -179% (active)
26 | Cn1nc(OCc2ccccc2)ccc1=O | 0.947 | 5.35% (inactive)
27 | O=C(CSc1ncccn1)NCc1ccccc1 | 1.02 | -2% (inactive)
28 | Cc1ccc(OCCCC(=O)Nc2nncs2)cc1 | 1 | -0.3% (inactive)
29 | O=C(NN1C(=O)CSC1=S)C(=O)NN1C(=O)CSC1=S | 0.0825 | 91.8% (inactive)
30 | CC(O)c1cccc(NC(=O)Nc2cccc(NC(=O)Nc3cccc(C(C)O)c3)c2)c1 (centres undefined) | 1.89 | -88.9% (active)
31 | Cc1cccc(OCCCSc2nc3ccccc3[nH]2)c1 | 1.13 | -12.6% (inactive)
32 | COc1ccccc1CN1CCC(n2nccc2NC(=O)CCCc2ccccc2)CC1 | 2.08 | -108% (active)
33 | COc1ccc(Cl)cc1C(=O)NCc1cnn(C)c1C | 0.932 | 6.75% (inactive)
34 | CS(=O)(=O)Nc1ccccc1C(=O)c1ccccc1 | 1.04 | -3.7% (inactive)
35 | COc1ccc(NC(=O)Nc2ccc3c(c2)C(=O)N([C@H](C)CO)C[C@H](C)[C@@H](CN(C)S(=O)(=O)c2ccc(F)cc2)O3)cc1 | 2.01 | -101% (active)
36 | COc1ccc(N2CCN(CCCNC(=O)Nc3ccccc3)CC2)cc1 | 1.16 | -16.2% (inactive)
37 | COC(=O)c1sc2ncn(-n3c(C)ccc3C)c(=O)c2c1C | 1.03 | -3.25% (inactive)
38 | CCc1ccccc1NC(=S)NC1CC2CCCC(C1)N2Cc1cccs1 (centres undefined) | 1.01 | -0.9% (inactive)
39 | COc1ccc(CCNc2nc(-c3ccco3)cc(C(F)(F)F)n2)cc1OC | 0.889 | 11.2% (inactive)
40 | C=CCC1[C@H](C)[C@H]2[C@@H]3CC[C@@H](C3)[C@H]2CN1S(=O)(=O)c1ccc(C)cc1 (some centres undefined) | 1.12 | -11.8% (inactive)
41 | Cc1ccc(S(=O)(=O)N2C[C@@H]3[C@H]4CC[C@H](C4)[C@@H]3[C@@H](C)[C@@H]2c2ccn([Si](C(C)C)(C(C)C)C(C)C)c2)cc1 | 0.986 | 1.35% (inactive)
42 | COc1ccc(S(=O)(=O)N(C)C[C@H]2Oc3ccc(NC(=O)NC4CCCCC4)cc3C(=O)N([C@H](C)CO)C[C@@H]2C)cc1 | 2.74 | -174% (active)

Row | SMILES | activation factor | activity change, negative = activation
43 | O=C(Nc1ccccc1)Nc1cccc(Cl)c1 | 2.11 | -111% (active)
44 | CNC(=O)CCC(=O)Nc1ccc(C(=O)OC)cc1 | 0.98 | 2.05% (inactive)
45 | CCOC(=O)CN(C(=O)CN1CCC(n2nnc3cc(C)ccc32)CC1)c1ccccc1 | 0.982 | 1.8% (inactive)
46 | C#CCOCCOCCOCCNc1nc(N2CCN(C(=O)CCCCCCCCCCNC(=O)[C@H]([C@@H](C)CC)n3cc(CCCCCN)nn3)CC2)nc(N2CCN(C(=O)CCCCCCCCCCNC(=O)[C@H](CCCCN)n3cc(CCCC(=O)O)nn3)CC2)n1 | 3.22 | -222% (active)
47 | CC(OC(=O)c1cccs1)C(=O)NCC1CCCO1 (centres undefined) | 1.09 | -9% (inactive)
48 | Cn1c(=O)c2c(nc(NC3CCCCC3)n2CC(O)COc2ccccc2)n(C)c1=O (centres undefined) | 1.01 | -0.8% (inactive)
49 | Cc1ccc(NC(=S)NC2CCCCC2)cc1S(=O)(=O)N(C)C | 1.3 | -29.9% (inactive)
50 | Cc1ccccc1NC(=S)NC(NC(=O)c1ccccc1C)C(Cl)(Cl)Cl (centres undefined) | 2.07 | -107% (active)
51 | Cc1ccc(N2C(=O)c3ccc(C(=O)Nc4cccnc4)cc3C2=O)c(C)c1 | 0.946 | 5.45% (inactive)
52 | CCSc1nc(N)c2c(C)c(C)sc2n1 | 1.11 | -10.9% (inactive)
53 | Cn1cc(CN2CCC(C(=O)Nc3cccc(-c4cccc(F)c4)c3)CC2)cn1 | 2.29 | -129% (active)
54 | COc1cccc(NC(=S)NC2CC3CCCC(C2)N3CC(C)C)c1 (centres undefined) | 1.72 | -71.5% (inactive)
55 | CCOC(=O)c1c(-c2ccccc2)csc1NC(=O)COc1ccc2c(C)cc(=O)oc2c1 | 0.967 | 3.3% (inactive)
56 | CN(CC(=O)Nc1cccc(Cl)c1)S(=O)(=O)c1ccc2[nH]c(=O)oc2c1 | 0.26 | 74.1% (inactive)
57 | CCOc1ccc(C2C(C#N)=C(N)N(c3sc4c(c3C#N)CCCC4)C3=C2C(=O)CCC3)cc1 (centres undefined) | 0.903 | 9.65% (inactive)
58 | O=C(Nc1ccc(F)cc1)Nc1ccccc1N1CCCCC1 | 1.58 | -57.8% (inactive)
59 | COC(=O)[C@H](Cc1ccc(O)cc1)NC(=O)Cn1cnc2c(NCc3ccccc3)ncnc21 | 1.08 | -8.5% (inactive)
60 | CCOCCCNC(=O)c1ccccc1SCC | 1.04 | -4% (inactive)
61 | OC(c1cccc(OCc2ccccc2)c1)c1nnc(-c2ccccc2)o1 (centres undefined) | 1.03 | -3.4% (inactive)
62 | COc1cccc(NC(=O)NCCCCc2ccccc2)c1 | 2.16 | -116% (active)
63 | COc1ccc(NC(=O)C2CCN(c3nc(C)cc(C)n3)CC2)cc1 | 0.96 | 4.05% (inactive)

Row | SMILES | activation factor | activity change, negative = activation
64 | C#CCOCCOCCOCCNc1nc(N2CCN(C(=O)CCCCCCCCCCNC(=O)Cn3cc(C[C@@H](C)O)nn3)CC2)nc(N2CCN(C(=O)CCCCCCCCCCNC(=O)[C@H](CCCN=C(N)N)n3cc(C[C@@H](C)CC)nn3)CC2)n1 | 5.68 | -468% (active)
65 | CCCCc1ccc(CC(=O)O)cc1 | 0.907 | 9.3% (inactive)
66 | O=C(Nc1nnc(SCc2ccccc2Cl)s1)C1COc2ccccc2O1 (centres undefined) | 0.965 | 3.5% (inactive)
67 | S=C(Nc1ccc(Cl)c(Cl)c1)NC1CCN(Cc2ccccc2)CC1 | 1.63 | -62.7% (inactive)
68 | CC(Sc1ccc(Cl)cc1)C(=O)Nc1ccc(S(=O)(=O)N2CCOCC2)cc1 (centres undefined) | 1.07 | -7.35% (inactive)
69 | COc1cc2oc(=O)cc(-c3ccc(-c4ccc(F)c(Cl)c4)cc3)c2c(OC)c1OC | 0.913 | 8.7% (inactive)
70 | O=S(=O)(Nc1ccc(Cl)c(C(F)(F)F)c1)c1cnc[nH]1 | 0.887 | 11.3% (inactive)
71 | CCN(CC)c1nc(N)c2c(N)n(-c3ccccc3C)c(=S)c(C#N)c2c1C#N | 0.823 | 17.8% (inactive)
72 | COc1ccc(-c2cc(C(=O)Nc3cc(C)nn3-c3ccccc3)no2)cc1 | 0.921 | 7.9% (inactive)
73 | CCOC(=O)C1=CN(Cc2ccco2)S(=O)(=O)N(CC)C1c1cccc(OC)c1 (centres undefined) | 1.02 | -1.7% (inactive)
74 | C#CCOCCOCCOCCNc1nc(N2CCN(C(=O)CCCCCCCCCCNC(=O)Cn3cc(CCCCCN)nn3)CC2)nc(N2CCN(C(=O)CCCCCCCCCCNC(=O)Cn3cc(C[C@@H](C)O)nn3)CC2)n1 | 2.22 | -122% (active)
75 | CC1CN(c2nc3c(c(=O)n(Cc4ccc(Cl)c(Cl)c4)c(=O)n3C)n2C)CC(C)O1 (centres undefined) | 1.01 | -0.8% (inactive)
76 | CCCNC(=O)c1csc2c1CCCCC2 | 0.955 | 4.55% (inactive)
77 | CCN(CC(=O)NCc1ccc(F)cc1)Cc1nc2ccccc2c(=O)[nH]1 | 1.14 | -14.2% (inactive)
78 | CCN(CC)C(=O)[C@H]1CC(CC(=O)NCCC2=CCCCC2)C(=O)N2CCc3c([nH]c4ccc(OC)cc34)[C@]12C (some centres undefined) | 1.07 | -7.45% (inactive)
79 | O=C1[C@@H](Oc2ccccc2)[C@@H](c2ccccc2)N1c1ccccc1 | 0.938 | 6.25% (inactive)
80 | CCOc1cccc(CN2CCC(n3nccc3NC(=O)CCCc3ccccc3)CC2)c1 | 2.3 | -130% (active)
81 | S=C(NCCc1ccc(Cl)cc1)Nc1ccc(Cl)cc1Cl | 1.36 | -36.1% (inactive)
82 | CC(C)C(=O)Nc1nnc(SCC(=O)NCc2cccs2)s1 | 0.976 | 2.4% (inactive)
